Here are results for 26 molecules from the supplement of paper PMC13380429.

Each structure is given as a SMILES string.

In assay [1] the test system is Vero E6 infected with SARS-CoV-2. The assay can be described thus: morphology score (similarity to uninfected cells); higher = more like uninfected cells. Conditions: 24 h.
Assay [2] has the same test system. The assay can be described thus: SARS-CoV-2 infection rate relative to infected DMSO; higher = more infection, active = 60 or less. The note with it: 24 h.

Consider `N[C@@H](CS(=O)O)C(=O)O` [L-cysteinesulfinic-acid] (10 µM), for which the morphology score in assay [1] was -0.0506. The SARS-CoV-2 infection rate in assay [2] is 108% (inactive).

Turning to `Cc1c(-c2ccc(-c3ccccc3F)cc2)nc2ccc(F)cc2c1C(=O)O` [brequinar] (10 µM), the morphology score in assay [1] stood at 0.115. Moreover, the SARS-CoV-2 infection rate in assay [2] was 95% (inactive).

In assay [1], `CC(C)OC(=O)C(C)(C)Oc1ccc(C(=O)c2ccc(Cl)cc2)cc1` [fenofibrate] (10 µM) displayed a morphology score of 0.0415. The SARS-CoV-2 infection rate in assay [2] is 101% (inactive).

Take `c1ccc(-c2oc3ncnc(NC[C@@H]4CCCO4)c3c2-c2ccccc2)cc1` (10 µM): the morphology score in assay [1] was 0.0044. Besides, the SARS-CoV-2 infection rate in assay [2] was 106% (inactive).

The molecule `COc1cc2c(cc1OC)-c1cc3ccc(OC)c(OC)c3c[n+]1CC2` [palmatine-chloride] (10 µM) came in with a morphology score in assay [1] of 0.189. Besides, in assay [2], the SARS-CoV-2 infection rate was 92% (inactive).

`COc1nc(C)nc(Cl)c1NC1=NCCN1` [moxonidine] (10 µM) had a morphology score in assay [1] of 0.0753. The SARS-CoV-2 infection rate in assay [2] is 102% (inactive).

The molecule `FC(F)(F)c1ccc(CNc2ccc(Cc3c[nH]c4ncccc34)cn2)cc1` (10 µM) yielded a morphology score in assay [1] of 0.0358. Further, the SARS-CoV-2 infection rate in assay [2] is 110% (inactive).

As for `Oc1ncnc2[nH]ncc12` [allopurinol] (10 µM), the morphology score in assay [1] is -0.0914. In addition, the SARS-CoV-2 infection rate in assay [2] was 108% (inactive).

`c1cc(CN2CCCCC2)cc(OCCCNc2nc3ccccc3s2)c1` [zolantidine] (10 µM) returned a morphology score in assay [1] of 0.67. Moreover, the SARS-CoV-2 infection rate in assay [2] was 44% (active).

Regarding `CC(C)c1nc(N(C)S(C)(=O)=O)nc(-c2ccc(F)cc2)c1/C=C/[C@@H](O)C[C@@H](O)CC(=O)O` [rosuvastatin] (0.833333 µM), the morphology score in assay [1] came to 0.322. Further, the SARS-CoV-2 infection rate in assay [2] is 99% (inactive).

For `OCC(CO)N[C@H]1C[C@](O)(CO)[C@@H](O)[C@H](O)[C@H]1O` [voglibose] (10 µM), in assay [1], the morphology score is -0.105. Besides, the SARS-CoV-2 infection rate in assay [2] was 106% (inactive).

As to `CC(=O)OCC(=O)[C@@]1(O)CC[C@H]2[C@@H]3CCC4=CC(=O)C=C[C@]4(C)[C@H]3[C@@H](O)C[C@@]21C` [prednisolone-acetate] (10 µM), the morphology score in assay [1] is -0.148. Besides, the SARS-CoV-2 infection rate in assay [2] is 108% (inactive).

On to `CC(C)c1cc(C(C)C)c(CC(=O)NS(=O)(=O)Oc2c(C(C)C)cccc2C(C)C)c(C(C)C)c1` [avasimibe] (10 µM), for which the morphology score in assay [1] stood at 0.0222. Further, in assay [2], the SARS-CoV-2 infection rate was 110% (inactive).

For the molecule `CC(=O)O[C@]1(C(C)=O)CC[C@H]2[C@@H]3C[C@H](C)C4=CC(=O)CC[C@]4(C)[C@H]3CC[C@@]21C` [medroxyprogesterone-acetate] (10 µM), the morphology score in assay [1] worked out at 0.153. Further, the SARS-CoV-2 infection rate in assay [2] was 105% (inactive).

For the molecule `CC(=O)c1ccc2c(c1)N(CCCN(C)C)c1ccccc1S2` [acepromazine] (10 µM), the morphology score in assay [1] is 0.192. The SARS-CoV-2 infection rate in assay [2] is 104% (inactive).

In assay [1], `CC(C)c1onc(-c2c(Cl)cccc2Cl)c1COc1ccc(/C=C/c2cccc(C(=O)O)c2)c(Cl)c1` (10 µM) returned a morphology score of 0.151. Besides, the SARS-CoV-2 infection rate in assay [2] was 96.5% (inactive).

Regarding `Clc1cccc(Nc2nnc(-c3ccccc3)c3ccccc23)c1` (10 µM), the morphology score in assay [1] was found to be 0.2. Further, the SARS-CoV-2 infection rate in assay [2] is 94% (inactive).

The molecule `CC1(C)CC(O)CC(C)(C)N1[O]` [tempol] (10 µM) came in with a morphology score in assay [1] of 0.209. Further, in assay [2], the SARS-CoV-2 infection rate is 97% (inactive).

As for `CC1(C)O[C@@H]2[C@@H](CO[C@@]3(COS(N)(=O)=O)OC(C)(C)O[C@@H]23)O1` [topiramate] (10 µM), in assay [1], the morphology score was 0.00625. Also, the SARS-CoV-2 infection rate in assay [2] is 102% (inactive).

In the case of `Cc1onc(-c2ccccc2)c1C(=O)N[C@@H]1C(=O)N2[C@@H]1SC(C)(C)[C@@H]2C(=O)O` [oxacillin] (10 µM), the morphology score in assay [1] is -0.00627. Besides, the SARS-CoV-2 infection rate in assay [2] was 110% (inactive).

`CNC(=O)c1cc(Oc2ccc(NC(=O)Nc3ccc(Cl)c(C(F)(F)F)c3)c(F)c2)ccn1` [regorafenib] (0.833333 µM) displayed a morphology score in assay [1] of 0.0372. For the same molecule, the SARS-CoV-2 infection rate in assay [2] is 110% (inactive).

In assay [1], `NS(=O)(=O)C#Cc1ccccc1` [pifithrin-mu] (0.833333 µM) yielded a morphology score of 0.168. Further, the SARS-CoV-2 infection rate in assay [2] is 92% (inactive).

In the case of `C1=C2CCCN[C@H]2[C@@H]2C[C@H]1[C@H]1CCCCN1C2` [aloperine] (10 µM), the morphology score in assay [1] was determined as 0.199. Further, the SARS-CoV-2 infection rate in assay [2] was 102% (inactive).

The molecule `C[C@@H]1[C@H](O)[C@@H](C)/C=C/C=C/C=C/C=C/C=C/C=C/C=C/[C@H](O[C@@H]2O[C@H](C)[C@@H](O)[C@H](N)[C@@H]2O)C[C@@H]2O[C@](O)(C[C@@H](O)C[C@@H](O)[C@H](O)CC[C@@H](O)C[C@@H](O)CC(=O)O[C@H]1C)C[C@H](O)[C@H]2C(=O)O` [amphotericin-b] (10 µM) registered a morphology score in assay [1] of 0.132. Further, in assay [2], the SARS-CoV-2 infection rate was 107% (inactive).

In assay [1], `O=C(O)[C@@H]1C[C@@H](O)CN1` [L-hydroxyproline] (10 µM) gave a morphology score of 0.203. Further, the SARS-CoV-2 infection rate in assay [2] was 101% (inactive).

Regarding `Cc1cc(C)c2c(N)c(C(=O)NCc3ccc(Cl)cc3)sc2n1` (10 µM), the morphology score in assay [1] turned out to be 0.0846. In addition, in assay [2], the SARS-CoV-2 infection rate is 99% (inactive).
